PubChem BioAssay AID1347172 (National Center for Advancing Translational Sciences (NCATS), 2019)
Results filed as inconclusive are left out. A call without a number means that no potency is given here. Calls of active or inactive are those of the source. The call rests on the fitted dose curve; in most records, active means well fitted inhibition curve with a large enough effect; inconclusive means small, poorly fitted or top-dose-only effect; inactive means flat fitted curve, though single readings scatter.

Test: Secondary qRT-PCR qHTS assay for selected Zika virus inhibitors
Settings: Vero cells ZIKV infection, NS5 RNA qRT-PCR, 24 h; series mostly up to 32.6 µM
Text: Assay Submitters (PI): Avindra Nath, Ph.D., National Institute of Neurological Disorders and Stroke (NINDS), Bethesda, MD Radhakrishnan Padmanabhan, Ph.D., Georgetown University (GU), Washington D.C. Zika Virus causes congenital defects, including microcephaly and is associated with Guillain-Barre syndrome, eningoencephalitis and myelitis in infected adult. […] Using a target-based approach, we hope to establish a screening paradigm to uncover novel, cell-active NS2B-NS3 protease (Zika Virus) specific inhibitors from NCATS' collection of small molecules using qHTS. […] Four assay panel was created to identify potential Zika Virus inhibitors. Namely, (1) GU unlinked NS2B-NS3 AMC tagged protease qHTS, (2) GU unlinked NS2B-NS3 Rhodamine tagged protease qHTS, (3) NINDS linked NS2B-NS3 AMC tagged protease qHTS, (4) NINDS linked NS2B-NS3 Rhodamine tagged protease qHTS. Inhibitors of the Zika virus primary screens are confirmed using qRT-PCR secondary assays, qRT-PCR mCherry orthogonal assay, and qRT-PCR viability counterscreen. Early Translation Branch (ETB) National Center for Advancing Translational Sciences (NCATS), Rockville, MD National Institute of Health (NIH), Bethesda, Maryland
384-well ZIKV qRT-PCR Assay: Vero cells were treated with the indicated compounds at different concentrations, infected with ZIKV (MOI=1) and incubated at 37 degrees C for 3 hours to permit virus invasion. After 3 hr, supernatant was removed, and cells were washed once to remove extracellular virus. After a further 21 hr incubation, infected cells were washed three times with cold PBS (4 degrees C). Plates were then process using the TaqmanGene Expression Cells-to-Ct Kit (ThermoFisher Scientific) following the manufactures protocol. Primers directed to the NS5 sequence (F-[…]; R-GCTCGGCCAATCAGTTCA) along with Taqman probe (FAM-[…]-BHQ; Biosearch Technologies) were used to quantify drug inhibition of viral load. Reactions were run at initial 95 degrees C for 10 min, then 40 cycles of 95 degrees C for 20 sec and 60 degrees C for 40 sec using a LightCycler 480 (Roche). Relative viral copy numbers were generated by normalizing to cells treated with vehicle.

Row | SMILES | Potency
1 | Cc1ccc2[nH]c(=O)c(C3=NN(C(=O)CCC(=O)O)C(c4ccc(Br)cc4)C3)c(-c3ccccc3)c2c1 (stereo not given) | inactive
2 | CCOc1c2c(c(OCC)c3ccccc13)C(=O)N(c1ccc(CC(=O)NS(=O)(=O)c3ccccc3)cc1)C2 | inactive
3 | Cc1ccn(-c2ccc(-c3ncco3)cc2)c(=O)c1-c1ccc2nc(N)ncc2c1 | inactive
4 | COc1ccc(NS(=O)(=O)c2ccc(NS(=O)(=O)c3ccc4c(c3)OCCO4)cc2)cc1 | inactive
5 | CCOc1nc2cccc(C(=O)OC(C)OC(=O)OC3CCCCC3)c2n1Cc1ccc(-c2ccccc2-c2nn[nH]n2)cc1 (stereo not given) | 12.6 µM (active)
6 | CC1=C(C(=O)OCc2ccccc2)C(c2ccc(-c3ccccc3)cc2)NC(=O)N1CCCCCC(=O)O (stereo not given) | inactive
7 | CN(C)[C@@H]1C(=O)C(C(N)=O)=C(O)[C@@]2(O)C(=O)C3=C(O)c4c(O)cccc4C[C@H]3C[C@@H]12 | inactive
8 | Cc1ccc([C@@H]2CC=C(C(=O)O)[C@H](c3ccc(C(C)(C)C)cc3)N2S(=O)(=O)c2ccc(C)cc2)cc1 | inactive
9 | O=C(O)/C=C/c1ccc(-c2ccc(O)c(C34CC5CC(CC(C5)C3)C4)c2)cc1 | 10 µM (active)
10 | CCOC(=O)c1ccc(N2C(=O)c3n[nH]c(-c4cccs4)c3C2c2ccc(C(C)(C)C)cc2)cc1 (stereo not given) | 3.55 µM (active)
11 | C=C1c2cccc(O)c2C(O)=C2C(=O)[C@]3(O)C(O)=C(C(N)=O)C(=O)[C@@H](N(C)C)[C@@H]3[C@@H](O)[C@H]12 | inactive
12 | O=C(O)Cc1cccc(OCCCN(Cc2cccc(C(F)(F)F)c2Cl)CC(c2ccccc2)c2ccccc2)c1 | 14.1 µM (active)
13 | CC(C)C[C@H](C(=O)O)c1cc(-c2ccc(C(F)(F)F)cc2)cc(-c2ccc(C(F)(F)F)cc2)c1 | 12.6 µM (active)
14 | CC(C)c1ccc2c(c1)c(SC(C)(C)C)c(CC(C)(C)C(=O)O)n2Cc1ccc(Cl)cc1 | 10 µM (active)
15 | CC(C)c1onc(-c2c(Cl)cccc2Cl)c1COc1ccc(/C=C/c2cccc(C(=O)O)c2)c(Cl)c1 | 11.2 µM (active)
16 | O=S(=O)(O)c1ccc2cc(N=Nc3cc(S(=O)(=O)O)c4cccnc4c3O)ccc2c1 | inactive
17 | O=C(O)c1c(Sc2ccccc2)c2cc(Cl)ccc2n1Cc1ccc(Cl)cc1 | inactive
18 | COc1ccccc1-c1cccc(-c2c(O)c3cc(C#N)c(Cl)cc3[nH]c2=O)c1 | inactive
19 | COc1cc(C(=O)O)ccc1NC(=O)[C@@H]1N[C@@H](CC(C)(C)C)[C@](C#N)(c2ccc(Cl)cc2F)[C@H]1c1cccc(Cl)c1F | 12.6 µM (active)
20 | CO[C@H]1C[C@@H](O[C@@H]2/C(C)=C/C[C@@H]3C[C@@H](C[C@]4(CC[C@H](C)[C@@H](C5CCCCC5)O4)O3)OC(=O)[C@@H]3C=C(C)/C(=N/O)[C@H]4OC/C(=C\C=C\[C@@H]2C)[C@]43O)O[C@@H](C)[C@H]1O | 3.98 µM (active)

Row | SMILES | Potency
21 | CC1(C)CC[C@]2(C(=O)O)CC[C@]3(C)C(=CCC4[C@@]5(C)C[C@@H](O)[C@H](O)C(C)(C)C5CC[C@]43C)C2C1 (stereo not given in full) | inactive
22 | CC(C)(O)c1ccccc1CC[C@@H](SCC1(CC(=O)O)CC1)c1cccc(/C=C/c2ccc3ccc(Cl)cc3n2)c1 | inactive
23 | CC1(C)CCC(C)(C)c2cc3c(cc21)Sc1ccccc1N=C3c1ccc(C(=O)O)cc1 | inactive
24 | N#Cc1ccc(N2N=C3c4ccc(C(=O)O)cc4CC[C@@H]3[C@@H]2C2CCCC2)cc1Cl | inactive
25 | CCOC(=O)c1ccc(NC(=O)CSc2nc(-c3ccc(F)cc3)cc(C(F)(F)F)c2C#N)cc1 | inactive
26 | O=S(=O)(Nc1cc(Cl)c(Oc2cnc3ccccc3c2)c(Cl)c1)c1ccc(Cl)cc1Cl | 22.4 µM (active)
27 | CCCCCCCOc1cc2c(cc1/C(C)=C/c1ccc(C(=O)O)cc1)C(C)(C)CCS2(=O)=O | 14.1 µM (active)
28 | O=C(N/N=C/c1ccc(O)c(O)c1)c1cc2ccccc2cc1O | inactive
29 | CC(C)=CCc1c2c(c3occ(-c4ccc(O)c(O)c4)c(=O)c3c1O)C=CC(C)(C)O2 | 4.47 µM (active)
30 | Nc1ncnc2c([C@@H]3N[C@H](CO)[C@@H](O)[C@H]3O)c[nH]c12 | inactive
31 | O=C1NC(=O)/C(=C/c2cccc(C(F)(F)F)c2)S1 | inactive
32 | O=C1NC(=O)/C(=C/c2ccc3c(c2)OC(F)(F)O3)S1 | inactive
33 | COc1cc(C(=O)NS(=O)(=O)c2ccccc2C)ccc1Cc1cn(C)c2ccc(NC(=O)OC3CCCC3)cc12 | inactive
34 | CC(C)c1cccc2c(-c3ccccc3)cc(-c3ccc(-c4ccc(C(=O)O)cc4)[nH]3)nc12 | 10 µM (active)
35 | COc1cc(/C=C/c2ccccc2)c(C(=O)O)c(O)c1CC=C(C)C | inactive
36 | CC1CCN(C(c2ccc(F)cc2)c2ccc(C(C)C(=O)O)cc2-c2ccc(C(F)(F)F)cc2)CC1 (stereo not given) | 14.1 µM (active)
37 | CN(C)[C@@H]1C(=O)C(C(N)=O)=C(O)[C@@]2(O)C(=O)C3=C(O)c4c(O)ccc(Cl)c4[C@@H](O)[C@H]3C[C@@H]12 | inactive
38 | CC(C)(C)Sc1c(CC(C)(C)C(=O)O)n(Cc2ccc(Cl)cc2)c2ccc(OCc3ccc4ccccc4n3)cc12 | 25.1 µM (active)
39 | O=C(O)c1ccc(O)c2ncc(N3CCCN(CCc4cccc5ccccc45)CC3)cc12 | inactive
40 | Cc1cc(C(C#N)c2ccc(Cl)cc2)c(Cl)cc1NC(=O)c1cc(I)cc(I)c1O (stereo not given) | 22.4 µM (active)
